According to PubChem BioAssay (NCI):
Values joined by “and” are separate entries in the source; they are usually repeats but may differ in a detail not shown here. Equal entries are not always repeated. This is part of a sample that, as a whole, favours compounds with a hit. Of some 79,000 tested, about 15% had one in any assay. Active and inactive are the calls of the source. No stated cut-off is given here; in the data, active means growth inhibition above about 70%; inactive means the rest.

Columns and labels:
[1] = NCI Yeast Anticancer Drug Screen. Data for the rad50 strain (AID 155);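 further: 0% = growth of vehicle-only cultures of the same strain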; conditions: S. cerevisiae rad50 strain growth inhibition; at 50.0 µM; active compounds read high
In short: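 Inhibition values express reduced yeast growth in compound-treated cultures relative to vehicle-treated controls.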

[2] = NCI Yeast Anticancer Drug Screen. Data for the mec2-1 strain (AID 157); conditions: S. cerevisiae mec2-1 strain, at 50.0 µM, active compounds read high
In short: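 Compounds were applied to mec2-1 yeast cells. Their growth was then compared with that of vehicle-treated cultures to give growth inhibition.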

[3] = NCI Yeast Anticancer Drug Screen. Data for the sgs1 mgt1 strain (AID 161);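 further: 0% = growth of cultures given vehicle only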; conditions: S. cerevisiae sgs1 mgt1 strain, at 50.0 µM, active compounds read high
In short: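 Yeast cells carrying a defined DNA-repair defect were exposed to test compounds. Growth inhibition was measured relative to vehicle-treated controls.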

[4] = NCI Yeast Anticancer Drug Screen. Data for the cln2 rad14 strain (AID 165);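 further: 0% = growth equal to vehicle treated cultures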; conditions: S. cerevisiae cln2 rad14 strain, at 50.0 µM, active compounds read high
In short: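 Strain: cln2 rad14 yeast, altered in cell cycle control and DNA damage repair. Read-out: growth inhibition vs vehicle.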

[5] = NCI Yeast Anticancer Drug Screen. Data for the bub3 strain (AID 167); conditions: S. cerevisiae bub3 mutant strain, at 50.0 µM, active compounds read high
In short: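 Steps: expose the mutant yeast strain to compound; grow alongside vehicle-treated cultures; measure growth; express inhibition against the vehicle cultures.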

[6] = NCI Yeast Anticancer Drug Screen. Data for the mlh1 rad18 strain (AID 175); conditions: S. cerevisiae mlh1 rad18 strain growth inhibition; at 50.0 µM; active compounds read high
In short: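 A repair-deficient yeast strain is exposed to test compound, and growth is scored relative to vehicle-treated controls.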

Measured: growth inhibition

O=C(Nc1ccc(N(CCCl)CCCl)cc1)Oc1ccc(C(=O)O)cc1
inactive: [1] 6.75% | [2] 6% | [3] 10.1% | [4] 9.3% | [5] 15.2% | [6] 20.5%

N#CC1(c2ccccc2)CCCC1
inactive: [1] 5.7% | [2] 8.25% | [3] -4.7% | [4] 11.6% | [5] -4.05% | [6] 2.2%

CCOP(=O)(OCC)c1cc2cc(O)ccc2oc1=O
inactive: [1] -40% | [2] -26% | [3] -32.2% | [4] 2.75% | [5] -8.75% | [6] -50.7%

CC(=O)CC(C)=O.CC(=O)CC(C)=O.CC(=O)CC(C)=O.[Co]
inactive: [1] -27.8% and 13.9% | [2] -50.8% and -4.9% | [3] -4.85% and 26.6% | [4] -20.4% and -16.4% | [5] -45% and 23.6% | [6] -10.2% and 21.3%

COc1ccc2nc3cc(Cl)ccc3c(NCCCSCCCl)c2n1
active: [1] 95.4% | [2] 80% | [3] 94.3% | [4] 78.4% | [5] 71.3% | [6] 92.2%

CCCCCCCCCCC[CH2][Hg][CH2]CCCCCCCCCCC
inactive: [1] 9.8% | [2] -1.05% | [3] 4% | [4] -4.65% | [5] 4.55% | [6] -4.3%
